Source: PubChem
Sampled rows, rich in hits. Any-hit rate of the full collection: about 6.3%.
MPTP block: blocks calcium-induced mitochondrial swelling. inhibition, % at 10 µM. isolated mouse mitochondria, Ca2+ swelling absorbance, 30 min. hit rate 1.4% among 360,000;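 active = inhibition of 50% or more, scaled per plate between neutral and stimulator controls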;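 note: 0% = DMSO wells given calcium and 100% = 1 mM EGTA wells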
TIM10 inh: TIM10 yeast growth inhibition. S. cerevisiae TIM10 strain growth, BacTiter-Glo luminescence, 24 h. inhibition, % at 10 µM. hit rate 1.4% among 330,000. AID 463195;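 active = inhibition of 40% or more at the single tested concentration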;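 note: wild-type TIM10 isogenic control strain grown at permissive 25 °C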
tim10-1 inh: growth inhibitors of tim10-1 mutant yeast | hit rate 2.2% among 330,000 | AID 463190 | inhibition, % at 20 µM | S. cerevisiae tim10-1 ts strain growth, BacTiter-Glo, 24 h;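 active = inhibition of at least 40%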;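 note: mutant grown at 25 °C; 0% = DMSO wells with yeast and 100% = wells holding no yeast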
Mdm2-MdmX inh: human Mdm2/MdmX binding inhibition; O15151+Q00987; SaOS-2 split-luciferase Mdm2/MdmX complementation, luminescence; inhibition, % at 8 µM; hit rate 3% among 330,000;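 active = inhibition of at least 50% at 8 µM in the primary screen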
Target sequence (O15151 whole entry, looked up): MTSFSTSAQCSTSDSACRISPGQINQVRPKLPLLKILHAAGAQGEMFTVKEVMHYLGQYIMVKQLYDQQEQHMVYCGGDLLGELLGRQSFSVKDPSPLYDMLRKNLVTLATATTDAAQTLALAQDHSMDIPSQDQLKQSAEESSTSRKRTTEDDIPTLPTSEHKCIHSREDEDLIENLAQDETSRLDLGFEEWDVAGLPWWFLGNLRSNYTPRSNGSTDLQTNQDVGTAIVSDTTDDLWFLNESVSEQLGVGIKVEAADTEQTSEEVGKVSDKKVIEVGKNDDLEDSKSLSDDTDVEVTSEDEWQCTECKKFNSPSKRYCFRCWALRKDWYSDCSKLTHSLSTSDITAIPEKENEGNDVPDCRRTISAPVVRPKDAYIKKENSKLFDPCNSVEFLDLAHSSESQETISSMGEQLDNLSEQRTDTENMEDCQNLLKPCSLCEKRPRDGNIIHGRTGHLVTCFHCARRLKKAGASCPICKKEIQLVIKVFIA
Target sequence (Q00987 whole entry, looked up): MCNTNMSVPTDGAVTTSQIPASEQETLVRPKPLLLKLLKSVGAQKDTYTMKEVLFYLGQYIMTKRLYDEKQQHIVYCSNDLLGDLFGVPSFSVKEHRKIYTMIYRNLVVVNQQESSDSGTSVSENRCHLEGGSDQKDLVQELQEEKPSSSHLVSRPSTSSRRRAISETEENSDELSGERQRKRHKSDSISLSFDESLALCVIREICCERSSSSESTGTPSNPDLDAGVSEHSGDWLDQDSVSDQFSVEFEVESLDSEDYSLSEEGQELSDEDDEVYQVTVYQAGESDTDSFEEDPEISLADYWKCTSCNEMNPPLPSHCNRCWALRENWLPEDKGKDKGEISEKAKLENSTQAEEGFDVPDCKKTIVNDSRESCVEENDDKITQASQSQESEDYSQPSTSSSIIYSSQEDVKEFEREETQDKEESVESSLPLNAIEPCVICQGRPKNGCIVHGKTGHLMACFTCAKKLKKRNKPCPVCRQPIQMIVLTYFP
tim23-1 inh: inhibits growth of tim23-1 mutant yeast; inhibition, % at 20 µM; AID 463212; S. cerevisiae tim23-1 growth, BacTiter-Glo luminescence, 24 h; hit rate 1.3% among 330,000;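 active = growth inhibition of the mutant yeast at or above 50%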;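 note: temperature-sensitive mutant grown at 25 °C; plate controls were DMSO-treated mutant yeast for no effect and medium wells lacking yeast for full effect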
Mdm2 MdmX conf: confirmation of human Mdm2/MdmX interaction inhibitors | shares compounds with Mdm2-MdmX inh | Mdm2-MdmX binding, luminescent assay | inhibition, % at 8 µM | hit rate 55% among 10,000; in the data active = inhibition above about 40%
FLuc counter: full-length luciferase inhibition in Mdm2/MdmX counter-screen | shares compounds with Mdm2-MdmX inh | SaOS-2 full-length luciferase counterscreen, luminescence | inhibition, % at 8 µM | hit rate 77% among 6,200 | AID 504607;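 active = mean inhibition at 8 µM reaching about 37%, which flags the compound as non-specific, limit read from the data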;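 note: p53-null SaOS-2 cells with luciferase driven by a doxycycline-inducible promoter; compound on cells about two nights before reading with doxycycline added after day one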
Active calls of the source: *; / = not tested or not shown.

SMILES	MPTP block	TIM10 inh	tim10-1 inh	Mdm2-MdmX inh	tim23-1 inh	Mdm2 MdmX conf	others
CCN(CC)C(=O)c1cccc2c1C(=O)c1ccccc1-2	-1.5	10.3	29.6	-2.6	17.4	/
NC(=O)c1sc2nc3c(c(-c4cccs4)c2c1N)CCCCC3	0.2	18.2	21.4	84.6*	9.4	87.6*	FLuc counter=53.2*
Cc1oc2c(c1C(=O)O)C(=O)c1ccccc1C2=O	0.3	13.5	4.6	24.0	15.2	/
CCCC1NC(=O)c2cccnc2-n2c1nc1ccc(Br)cc1c2=O (centres undefined)	0.1	/	/	/	/	/
O=C(C1CC1)N1c2ccccc2Sc2ccccc21	0.3	2.5	-11.4	61.4*	11.5	55.4*	FLuc counter=75.0*
CC(=O)NC(c1ccc(C)cc1)c1cc([N+](=O)[O-])c2cccnc2c1O (centres undefined)	-17.9	25.1	36.6	68.4*	-12.7	68.0*	FLuc counter=25.0
COc1ccc(C(=O)N[C@H](C(=O)Nc2nc3ccccc3[nH]2)C(C)C)cc1	0.2	-10.1	-12.3	18.9	-17.9	/
COC(=O)[C@@]12C[C@@H](CC(=O)N3CCN(C(=O)C4CC4)CC3)C(=O)N(Cc3ccc4c(c3)OCO4)C1=CCC(C)(C)C2	-0.7	/	/	/	/	/
CCOc1ccc(OCC)c(NC(=O)CSc2nc3cccnc3n2C)c1	9.1	6.8	-10.8	25.7	15.0	/
O=C(CNC(=O)c1ccco1)N=Nc1c(O)n(CCc2ccccc2)c2ccccc12	2.8	21.7	0.2	62.2*	25.7	55.8*	FLuc counter=106.1*
C#CCOCCOCCOCCNc1nc(N2CCN(C(=O)CCCCCCCCCCNC(=O)[C@H](CCCCN)n3cc(C[C@@H](C)CC)nn3)CC2)nc(N2CCN(C(=O)CCCCCCCCCCNC(=O)[C@@H]([C@H](C)O)n3cc(C)nn3)CC2)n1	-16.0	1.8	33.8	97.1*	49.5	97.1*	FLuc counter=7.3
COc1ccc(C2CC(c3ccccc3)=NN2c2ccc(Cl)c(C(=O)O)c2)cc1 (centres undefined)	0.1	8.2	10.2	6.1	21.2	/
CC(C)(C)S(=O)N1Cc2cc(C(=O)NCc3ccc(Oc4ccccc4)cc3)nc(-c3cccc(-c4cc5ccccc5o4)c3)c2[C@@H]1CCO (some centres undefined)	0.2	/	/	/	/	/
Cc1cccc(NCc2ccc(O)c3ncccc23)c1	2.1	-37.1	-7.8	76.7*	-11.7	74.2*	FLuc counter=43.0*
CCOC(=O)CNS(=O)(=O)c1cc(-c2n[nH]c(=O)c3ccccc23)ccc1C	-0.4	/	/	/	/	/
COc1ccc(NC(=O)C#Cc2ccccc2)cc1OC	0.4	-27.3	-50.2	57.3*	14.2	34.2
COc1ccc(NC(=O)COc2cc(C)cc(C)c2)cc1S(=O)(=O)N1CCCCC1	0.0	-29.7	-15.1	61.7*	-19.9	74.6*	FLuc counter=51.3*
CCN(CC)c1ccc(S(=O)(=O)N2CCOCC2)cc1NC(=O)Cn1nc(C)c([N+](=O)[O-])c1C	-0.1	3.0	13.6	6.9	2.8	/
COc1ccccc1-n1cc([C@@H]2C[C@H]3CN(c4ccccc4)C(=O)[C@]34CCCN24)cn1	-1.7	-4.0	6.2	76.6*	15.0	19.9
COc1cc(OC)cc(-c2nnc(NC(=O)CCS(=O)(=O)c3ccc(F)cc3)o2)c1	0.5	-2.2	23.4	58.7*	7.3	54.9*	FLuc counter=64.5*
O=C(OCCN1C(=O)c2cccc3c(N4CCOCC4)ccc(c23)C1=O)c1ccc(Cl)cc1	-0.5	25.0	25.1	72.9*	15.1	53.5*	FLuc counter=69.2*
CC(C)Cc1nc2oc3c(Cl)ncnc3c2c2c1CCCC2	5.3	18.0	26.4	67.8*	35.6	9.2
N#Cc1cc2cc3c(cc2nc1SCC(=O)N1CCOCC1)OCCO3	0.2	-10.9	18.3	83.6*	1.0	87.5*	FLuc counter=80.6*
CCOC(=O)c1c(NC(=O)c2cc(-c3cccc(O)c3)on2)sc(C(C)=O)c1C	0.6	6.7	7.0	74.6*	9.0	0.3
N#Cc1c(-c2cccc(F)c2)cc(-c2ccccc2)nc1Br	1.2	-15.4	14.3	12.3	-13.1	/
SMILES	MPTP block	TIM10 inh	tim10-1 inh	Mdm2-MdmX inh	tim23-1 inh	Mdm2 MdmX conf	others
Cc1c(NC(=O)CSc2nnc3c4ccccc4n(CCc4ccccc4)c3n2)c(=O)n(-c2ccccc2)n1C	-1.4	11.6	21.8	100.3*	9.1	90.5*	FLuc counter=52.0*
COc1cccc(-c2sc3ccccc3c2-c2ccc(OCCN3CCCC3)cc2)c1	-1.4	-25.9	3.7	100.0*	16.8	21.5
CSc1ncccc1C(=O)OCC(=O)c1ccc2c(c1)NC(=O)CO2	1.8	-10.1	10.4	67.9*	-6.5	20.9
COc1ccc(NC(=O)C[C@H]2C(=O)N(Cc3ccccc3)C[C@@H]2CSC)cc1	0.3	/	/	/	/	/
CCOc1cc(CNCCCN2CCOCC2)ccc1OCC(=O)Nc1cccc2ccccc12	2.1	-48.5	-31.1	77.9*	-22.9	54.4*	FLuc counter=54.0*
CN1CCN(c2ccc(-c3cccc4nccn34)cn2)CC1	1.1	/	/	/	/	/
O=C1C2C(c3ccccc3)CC=CC2[C@H](c2ccoc2)N1Cc1ccccc1 (some centres undefined)	1.4	12.0	33.7	2.0	7.8	/
Cc1cc2nc(-c3ccc(F)cc3)c(CC3CCCCC3)n2c(C)c1Br	0.5	/	/	/	/	/
CC(C)N(c1ccccc1)c1ccc(NC(=O)CCl)cc1	2.0	14.1	-12.9	96.8*	42.2	99.0*	FLuc counter=51.3*
CCCCCNC(=O)C(CCc1ccccc1)n1c(=O)c(-c2ccccc2)nc2ccccc21 (centres undefined)	4.5	/	/	/	/	/
O=[N+]([O-])c1ccc(-c2nc(NCc3cccnc3)c3ccccc3n2)cc1	1.5	-17.3	-23.9	28.5	-32.8	/
COc1ccc(NC(=S)N/N=C2\CC(C)(C)Oc3ccc(OC)cc32)cc1	2.7	14.5	16.2	26.6	7.2	/
Cc1cccnc1C(NC(=O)C1CCN(Cc2ccc(Oc3ccccc3)cc2)CC1)c1ccc(F)cc1 (centres undefined)	5.3	/	/	/	/	/
O=C(Nc1cccnc1)Nc1cccc(F)c1	0.8	-2.4	-4.0	23.7	-5.8	/
Cc1ccc(COc2ccccc2-c2cc(C(=O)N/N=C/c3cccnc3)[nH]n2)cc1	-0.2	-9.2	14.8	55.3*	27.5	58.6*	FLuc counter=71.7*
CCC(=O)N1CCC1(C)C(=O)Nc1cc(-c2ccccc2)nn1C (centres undefined)	0.7	/	/	/	/	/
Cc1cccc(NC(=O)COC(=O)c2cccc3c2C(=O)c2ccccc2C3=O)c1C	-0.7	12.6	27.9	30.7	15.6	/
COc1cc([C@@H]2c3cc4c(cc3[C@@H](O)[C@@H](CO)[C@@H]2CO)OCO4)cc(OC)c1O[Si](C)(C)C(C)(C)C	/	6.5	21.4	52.7*	21.0	4.3
O=C(NC1CCCC1)C(c1ccc(F)cc1)N(Cc1ccccc1Cl)C(=O)CCl (centres undefined)	-0.6	36.4	36.8	55.2*	34.3	20.5
Cc1occc1C(=O)Nc1sccc1C(N)=O	1.7	17.4	-3.0	16.1	37.0	/
OC(c1ccc(Cl)c(F)c1)c1ncc(-c2ccc(F)cc2)[nH]1 (centres undefined)	6.7	/	/	/	/	/
CC(C)Oc1ccc(/C=C(\C#N)C(=O)NC2CC2)cc1	2.8	-13.3	-6.3	-4.7	9.9	/
Cc1ccc(-c2csc(NC(=S)NC(=O)/C=C/c3ccco3)n2)cc1	3.5	12.6	27.8	59.2*	-4.6	51.4*	FLuc counter=59.3*
C/C(=C/c1ccccc1)C(=O)N1CCN(c2ccccc2F)CC1	-0.7	-13.4	5.8	11.9	24.6	/
